The record followed here is PubChem BioAssay (NCI).

This is part of a sample that, as a whole, favours compounds with a hit. Of some 83,000 tested, about 20% had one in any assay.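 48-hour exposure, single concentration, 96-well plates; percent growth endpoint where 0 means no net growth. Active: below 10.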 Activity calls are given as the source filed them.

The assay has as its system NCI-H460 lung. In words: NCI-60 one-dose screen, 48 h (100 = growth as untreated, 0 = no growth, -100 = all killed). Conditions: 10 µM unless noted. How it is done: Growth inhibition of the NCI-H460 human Non-Small Cell Lung tumor cell line is measured as a screen for anti-cancer activity. Cells are grown in 96 well plates and exposed to the test compound for 48 hours. Compounds are tested at a single concentration, which is 10^-5 M for most compounds. The reported endpoint is percent growth (GI% or GIPRCNT), where numbers from 0 - 100% represent growth inhibition, and numbers from -100% - 0 represent cell death. For example, a value of 40 represents 60% growth inhibition. A value of 0 means no net growth occurred over the course of the experiment. A value of -40 indicates 40% of cells at the beginning of the experiment died by the end of the experiment. A value of -100 means all cells are dead at the end of the experiment.
NCI-60 Human Tumor Cell Lines Screen was performed using the standard one-dose NCI protocol, which is described in more detail at https://dtp.cancer.gov/discovery_development/nci-60/default.htm.
Compounds with GIPRCNT values below 10 were considered active. Activity score was based on GIPRCNT using the following formula: […]
Score is 0 for GIPRCNT values of 100 or above, 50 for GIPRCNT values of 0, and 100 for GIPRCNT values of -100.
As for `O=c1[nH][n+](-c2ccc(Cl)cc2)no1`, the growth was 44.1% (inactive).

For the compound `O=C(Nc1ccc(Cl)cc1)Nc1ccc(Cl)c(C(F)(F)F)c1`, the growth is 0.218% (active).

On to `O=C(Nc1cccc2c(O)c(N=Nc3ccc(S(=O)(=O)Nc4nccs4)cc3)cc(N=Nc3ccc(S(=O)(=O)Nc4nccs4)cc3)c12)C(Cl)Cl`, for which the growth was 73.4% (inactive).

Take `CCCCCCCCCOc1c(OC)cc(C2CC(=O)Nc3c2c(C)nn3-c2nc3ccccc3[nH]2)cc1OC` (stereo not given): the growth is -23.4% (active).

Consider `N#CCN1C(=O)C2C3=C(CCCC3)SC2N=C1CN1CCCC1` (stereo not given), for which the growth was 117% (inactive).

As for `O=S(=O)(NCCCNc1cc(-c2c(-c3cccc(O)c3)nc3sccn23)ccn1)c1cccc(Cl)c1`, the growth was 47.3% (inactive).

Regarding `CN(C)CC1C(=O)O[C@H]2[C@H]1CC/C(COC(=O)c1cc3ccccc3[nH]1)=C\CC[C@@]1(C)O[C@@H]21` (stereo not given in full), the growth is 17.6% (inactive).

For `CCCCCS(=O)(=O)Nc1ccc(C(=O)O)cc1`, the growth was 104% (inactive).

On to `COc1ccc(N=Nc2ccc(O)c(=O)cc2)cc1`, for which the growth is 2.64% (active).

`CCCCOc1nc2ccccc2cc1C1CNC(=O)c2ccccc2N1` (stereo not given): the growth is 6.89% (active).

With `Cc1c(O)cc(-c2cnc(N/N=C\c3ccc(Cl)cc3)s2)c(O)c1C`, the growth is 100% (inactive).

For the compound `COc1ccc(-c2cc(-c3ccc(Nc4nc(Nc5ccc(Cl)cc5)nc(Nc5ccc(Cl)cc5)n4)cc3)nc(N)c2C#N)cc1`, the growth was 57.6% (inactive).

For `CCCCn1c(=O)c2c(nc3n2CCCN3CCc2ccc(OCC(=O)NCCN(CC)CC)cc2)n(CCCC)c1=O`, the growth was 56.9% (inactive).

Turning to `CS(=O)c1cccc(-c2ccc3nc(N)n(-c4ccc(C(F)(F)F)cc4)c(=O)c3c2)c1` (stereo not given), the growth is 102% (inactive).

Regarding `CC1CC2Oc3ccc(Cl)cc3C(=O)N2O1` (stereo not given), the growth is 108% (inactive).

Turning to `COc1ccc2cc(-c3cc(OC)c(OC)c(OC)c3)c(=O)oc2c1`, the growth was 84.4% (inactive).

As for `Cc1ccc(Nc2ccc(Nc3ccc(C)cc3)c3c2C(=O)c2cccc(O)c2C3=O)cc1`, the growth is 88.3% (inactive).

Regarding `O=S(=O)(O)c1ccc(N/N=C/c2ccccc2Cl)cc1`, the growth is 109% (inactive).

Consider `COc1ccc2c(c1)CCCN2c1c2ccccc2nc2ccccc12`, for which the growth was 6.18% (active).

In the case of `Cc1nn(-c2ccccc2)c(Oc2ccc(Cl)cc2)c1/C=N\N=c1/sc2ccccc2n1C`, the growth was 85% (inactive).

On to `COc1ccc(NC(=O)c2nc(-c3cc(OC)c(OC)c(OC)c3)n(-c3cccc4ccccc34)n2)cc1OC`, for which the growth is 49.6% (inactive).

Regarding `CC1CC(C(C)(C)C)C(=O)C(C(C)(C)C)C1` (stereo not given), the growth is 108% (inactive).

With `O=C(Nc1cccc(C(F)(F)F)c1)Nc1cccc(C(F)(F)F)c1`, the growth was 5.08% (active).

As to `COc1ccc2[nH]c(O)c(/C=c3/cc4c(c(-c5ccc(F)c(OC)c5)n3)=Nc3ccccc3-4)c2c1`, the growth was -21.9% (active).

As for `CCc1ccccc1-n1c(-c2ccc(Cl)cc2)cc(-c2ccc(Cl)cc2)c(C#N)c1=O`, the growth is 93.9% (inactive).

Consider `Cc1cc(NCCCCNc2ccnc3cc(Cl)ccc23)nc(Nc2ccc(C(=O)N3CCCC3)cc2)n1`, for which the growth is 18.1% (inactive).

For the compound `O=c1c2cc(F)ccc2sc2c(NCCCN3CCCC3)nc3ccccc3c12`, the growth was 12% (inactive).

Take `CN1CCN(CCCOc2ccc3nc(Nc4ccc(F)c(F)c4)ccc3c2)CC1`: the growth was 7.51% (active).

`Cc1ccc(-c2c(-c3ccccc3)c(=O)oc3ccc(C)cc23)cc1`: the growth is 93.8% (inactive).

As for `NS(=O)(=O)c1cnccc1Oc1cccc2cccnc12`, the growth was 108% (inactive).

As to `COc1ccc(-c2cc(-c3cc(OC)ccc3OC)nc(SCC(=O)c3ccccc3)c2C#N)cc1`, the growth was 102% (inactive).

On to `CC(C)(C)C(CCc1ccc(Cl)cc1)N1CCN(C2CCCCC2)CC1` (stereo not given), for which the growth was 25.2% (inactive).

For `CCc1ccccc1-n1c(-c2ccc(Cl)cc2)cc(-c2ccc(OC)cc2)c(C#N)c1=O`, the growth was 99.7% (inactive).

For `O=C(Nc1ccccc1)Nc1cccc(Oc2nnc(Cl)c3ccccc23)c1`, the growth is 25.3% (inactive).

For the compound `O=C(c1ccccc1)c1c(/C=C/c2ccc(Cl)cc2)nc2ccccc2c1/C=C/c1cccs1`, the growth was 107% (inactive).

On to `CCOc1ccccc1-n1c(CN2CCN(C(=O)COc3ccc(CNCCCCCCN4C5CCCC4CC(OC(=O)Nc4cc(C)ccc4OC)C5)cc3)CC2)nc2ccccc2c1=O` (stereo not given), for which the growth is -90.9% (active).

In the case of `COc1ccc(-c2nc(SCCC(C)C)nc(N/N=C\c3cccc(Cl)c3)c2C#N)cc1`, the growth was 15.2% (inactive).

In the case of `C#Cc1cccc(NC(=O)c2ccc(NC(=O)CCl)cc2)c1`, the growth was -24.6% [8.25 µM] (active).

In the case of `CNC(=O)c1cc(Oc2cccc3nc(Nc4ccc(F)c(Cl)c4)ccc23)ccn1`, the growth is 62.5% (inactive).

`CCN(CC)c1nc(SCC(=O)Nc2nc3ccc(C)cc3s2)nc(-c2ccccc2)c1C#N`: the growth was 99.4% (inactive).
